Compound activity as filed in PubChem BioAssay.
KDM5B inhibitor: inhibitors of human KDM5B histone demethylase. KDM5B demethylase, FDH-coupled NADH fluorescence (FDH is formaldehyde dehydrogenase). Potency, µM (top dose mostly 57.7 µM), hits mostly inhibitors. 220,000 tested, 2.6% active. AID 1347165; active = well fitted inhibition curve with a large enough effect; note: nearly all actives have a fitted effect of over 70% in size
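KDM5BΔAP (200 nM final) in 50 mM HEPES pH 7.5, 0.01% Tween-20 was preincubated 10 min at RT with compound over a concentration range. Substrate mix (H3K4me3 12.5 µM, α-KG 25 µM, Fe²⁺, ascorbate, NAD⁺, FDH) was added, and NADH fluorescence change over 30 min gave dose-response curves.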
Large screens that a line does not name were inactive. This excerpt belongs to a sample that is enriched for hits.

CCS(=O)(=O)N1CCCc2cc(C(=O)Nc3cc(Cl)ccc3C)ccc21	none
CCn1cc(S(=O)(=O)Nc2ccn(Cc3ccccc3Cl)n2)c(C)n1	none
N#C/C(=C/c1ccccc1OCC(=O)O)C(=O)Nc1ccc(N2CCOCC2)cc1	none
O=C(COC(=O)c1cccs1)c1ccc(OC(=O)c2ccccc2)cc1	none
Cc1ccccc1-c1nc(N2CCOCC2)cc2c1CN(c1ccccc1)C2=O	KDM5B inhibitor 35µM
Cc1cccnc1C(=O)N[C@@H]1CN(Cc2ccccc2)C[C@H]1CN(C)C	none
O=C(O)c1cnc(NCc2cccnc2)nc1-c1ccc(Cl)cc1	KDM5B inhibitor 32µM
CN1CCCN(S(=O)(=O)c2ccc(Cl)s2)c2ccccc21	none
COc1ccccc1CNC(=O)C(C)N1CCC(c2nc3cc(Cl)ccc3s2)CC1 (centres undefined)	none
CC[n+]1c(NCc2cc(Br)cc(Br)c2[O-])[nH]c2ccccc21	none
COc1ccc2c(c1)C(C[C@H]1CN(C(=O)C3CC3)CC[C@H]1CC(=O)O)=NCC2	KDM5B inhibitor 39.8µM
COC(=O)N1CCc2nc(C(C)C)nc(-c3ccc(OC)cc3)c2CC1	none
CN(C)C[C@@H]1CN(c2ncccn2)C[C@H]1NS(=O)(=O)c1cccnc1	KDM5B inhibitor 25.1µM
CCOc1ccccc1-c1noc(-c2nnn3c2COC(c2cccc(OC)c2)C3)n1 (centres undefined)	none
COc1cc2c(cc1OC)C(C[C@H]1CN(C(=O)c3cccnc3)CC[C@H]1CC(=O)O)=NCC2	none
CCc1cnc(N2CCC(COc3ccc4c(cnn4CC[S+](C)(=O)[O-])c3)CC2)nc1	KDM5B inhibitor 32µM
Cc1ccc(NC(=O)c2nn(-c3ccccc3)c(=O)c3ccccc23)c(F)c1	none
COCCn1cc2c3c(cccc31)CN(C(=O)CCCc1ccccc1)CC2	KDM5B inhibitor 25.1µM
Cc1ccc(S(=O)(=O)N2CCN(C(=O)c3cc4ccc(F)cc4nc3C)CC2)c(C)c1	none
COC(=O)[C@@H]1Cc2c([nH]c3ccccc23)[C@H]2C[C@H](NCCc3cnc[nH]3)C[C@@H](c3ccccc3F)N21	none
Cc1nn(Cc2ccccc2)c(C)c1[C@@H]1C=C[C@@H](NS(=O)(=O)c2cccs2)C1	none
CCC(CO)NS(=O)(=O)c1cc(Cl)c(Cl)cc1Cl (centres undefined)	none
CNc1ncccc1C(=O)N1CCc2nc(-c3cn[nH]c3)[nH]c2C1	KDM5B inhibitor 28µM
COc1ccc(-c2nc3c(c(=O)[nH]2)CCN(S(=O)(=O)c2cccs2)C3)cc1	KDM5B inhibitor 20µM
COCCNC(=O)c1ccc2c(c1)N(C)C(CC(=O)NCc1ccon1)CO2 (centres undefined)	KDM5B inhibitor 28µM
Cc1cn2nc(C(=O)Nc3ccc(C)c(F)c3)cc2c(N(C)Cc2ccccc2)n1	none
C=CCNC(=O)c1ccccc1NC(=O)c1ccccn1	none
O=C(Cc1ccc(OC(F)F)cc1)Nc1cccc2cccnc12	none
OC[C@@H]1CN(c2ccc(-c3nc(-c4cccc(C(F)(F)F)c4)no3)cn2)C[C@H]1CO	KDM5B inhibitor 28µM
COc1ccc2c(COC(=O)c3ccc(N4CCOCC4)nc3)cc(=O)oc2c1	none
Cc1cc(-c2cnc3n[nH]c(-c4ccc5c(c4)OCO5)c3n2)ccn1	none
Cc1ccc(C(CNC(=O)c2cc(-c3ccccc3)on2)N2CCN(C)CC2)o1 (centres undefined)	none
Clc1ccc(-c2cnc([C@@H]3COCCN3)[nH]2)cc1	none
CN1CCCC2(C1)CN(C)c1ccc(C(=O)NCCc3ccccc3)cc12 (centres undefined)	KDM5B inhibitor 31.6µM
CC(C)NC(=O)CCC(=O)c1ccc2c(c1)CCC2	none
O=C(c1ccncc1)N1CCCN(Cc2cccnc2)c2ccccc21	none
O=C(O)c1cc2cn(C3CCCC3)cc2s1	KDM5B inhibitor 15.8µM
O=C(CCCc1cccs1)N1CCC2(CC1)[C@H](O)C[C@@H]2OCCO	none
COc1ccc(NC(=O)N2CCCC(Cn3cnc4cccnc43)C2)c(C)c1 (centres undefined)	none
COc1cc(C(=O)Nc2ccc3oc(C)nc3c2)cc(OC)c1C	none
O=C(COc1ncnc2sc3c(c12)CCC3)N1CCc2ccccc2C1	none
Fc1ccc(Cc2nc3nccc(-c4ccncc4)n3n2)cc1	none
CCn1c(=O)n(CC)c2cc(N3CCCC3)c(NC(=O)Nc3cccc(SC)c3)cc21	none
Cc1[nH]c2ccccc2c1C(=O)C(=O)Nc1ccc(Oc2ccccc2)cc1	none
Cc1c(S(=O)(=O)N2CCCC2c2ccc(F)cc2)cnn1C(F)F (centres undefined)	none
O=C1c2cnc(-c3ccccc3C(F)(F)F)nc2OCCN1Cc1ccccc1	none
CCCCOc1ccc(C(=O)N2CCC[C@H]2c2nc(-c3ccccc3Cl)no2)cc1	none
Cc1ccc(C2(c3ccccc3)NC(=O)N(Cc3ncc(-c4ccccc4)o3)C2=O)cc1C (centres undefined)	none
CC(C)C(=O)N1CCC(Oc2cnc3c(ccn3-c3cncnc3)c2)CC1	none
CN(C)C[C@@H]1CN(C)C[C@H]1NC(=O)c1ccc(F)c(F)c1	none
CC1(C(=O)NCc2cnccn2)CCCc2cnc(NCc3ccccc3)nc21 (centres undefined)	none
O=C(NCC1CCCCC1)c1noc(-c2ccc[nH]c2=O)n1	none
COCCOc1ccc2c(n1)CCN(C(=O)CCc1ccccc1)C2	none
Cc1cccc(NC(=O)c2nc3ccccc3nc2N2CCCC2)c1	none
Cc1ccc(NC(=S)NCC2(C)CC(NC(=S)Nc3ccc(C)cc3C)CC(C)(C)C2)c(C)c1 (centres undefined)	none
O=C(Nc1ccc(F)cc1)c1ccn2cncc2c1	KDM5B inhibitor 35.5µM
CC(C)Oc1ccc(-c2noc(Cn3cnc4c(oc5ccccc54)c3=O)n2)cc1	none
COC(=O)C1=C(C)N=C2SC=C(CC(=O)N(C)Cc3ccco3)N2C1c1ccc(Cl)cc1 (centres undefined)	KDM5B inhibitor 18µM
O=C(Cn1ccc(=O)[nH]c1=O)NC(c1ccccc1)c1cccs1 (centres undefined)	none
CO[C@H]1C[C@@H](O)C12CCN(C(=O)CCc1ccc(-c3cccs3)o1)CC2	KDM5B inhibitor 14.1µM
O=C(/C=C/c1cccs1)N1CCC(Cc2ccccc2)CC1	none
Cc1ccc(CN(C(=O)c2cc(=O)c3cc(Cl)ccc3o2)c2ccccn2)cc1	none
COCCNc1ncccc1-c1noc([C@@H]2CCCN2Cc2ccc(C(=O)O)cc2)n1	KDM5B inhibitor 35µM
COc1ncccc1-c1cc(C(=O)N(C)CCN(C)C)c2c(c1)ncn2C	none
Cn1cc(-c2ccc3c(n2)CN(Cc2ccc(F)cc2)C(=O)CO3)cn1	none
Cn1cc(CNC(=O)C2CCN(c3nc(-c4ccccc4)nc4c3CCC4)CC2)cn1	none
CSc1ccccc1NC(=O)/C=C/c1ccncc1	none
Cc1oc2cc3o/c(=N/O)c4c(c3cc2c1C)CCC4	none
O=C(c1cnc(N2CCOCC2)c2ccccc12)N1CCN(c2ccc(F)cc2)CC1	none
COc1ccc(C(=O)N2CC(N(C)c3ccccc3C)C2)cc1	none
Cc1ccccc1CN1CC[C@@H]2OCC(=O)N(C(C)C)[C@H]2CC1	none
COc1ccc(-c2cc(C(=O)NCc3cc(C)on3)c3c(c2)N(C)CCO3)cc1OC	KDM5B inhibitor 35.5µM
CN(Cc1ccc(Cl)cc1Cl)c1ccc(S(N)(=O)=O)cn1	none
COc1ccc(CNC(=O)c2cn3ccnc(-c4ccccc4)c3n2)cc1OC	none
COc1ccc(CN2Cc3[nH]cnc3C[C@H]2C(=O)N2CCC(Cc3ccccc3)CC2)cc1	none
O=C(C1CCCCC1)N1Cc2[nH]cnc2C[C@H]1c1nc(-c2ccc3ccccc3c2)no1	KDM5B inhibitor 31.6µM
COc1ccccc1CN(C)Cc1ccccc1C	none
Cc1cc(C(=O)N[C@H]2[C@H](O)[C@H](O)C[C@@H]2c2cccnc2)nn1C	none
Cc1nc(C)c(C(=O)N2CCC[C@H](n3c(=O)n(Cc4ccccc4)c4cccnc43)C2)s1	none
CCc1ccsc1C(=O)N(CC#N)C1CC1	none
Cc1nn(C(=O)COc2ccccc2)c(C)c1S(=O)(=O)N1CCc2ccccc2C1	none
COc1ccc(C2Cn3nnc(-c4noc(Cc5ccccc5OC)n4)c3CO2)cc1 (centres undefined)	none
COc1ccc(-c2ccc3c(n2)CN(Cc2ccc(F)cc2)C(=O)CO3)cc1	KDM5B inhibitor 22µM
COc1ccc(CNC(=O)N2CCc3c(nc(-c4ccc(OC)cc4)[nH]c3=O)C2)cc1	none
Cc1cccc(S(=O)(=O)N2CCCN(C)c3ccccc32)c1	none
